Consider nine compounds from PubChem BioAssay (Tox21).

Assay [1] can be described thus: Nuclear factor erythroid 2-related factor 2/antioxidant responsive element (Nrf2/ARE) small molecule agonists: qHTS cell viability counter screen in human keratinocytes (AID 1919968; active means well fitted curve in the direction sought with a large enough effect in the repeat runs; an effect the other way counts as inactive or inconclusive; further: nearly all actives have a fitted effect of over 55% in size). Summed up: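 Measured as CellTiter-Fluor fluorescence, this readout tracks cytotoxicity in the same wells as the ARE-luciferase screen. HaCaT reporter cells (1,500/well) received compounds after a 5 h pre-incubation and were exposed for 23 h.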
(In general: Quantitative high-throughput screening tests each substance at several concentrations.)

Assay [2] can be described thus: Nuclear factor erythroid 2-related factor 2/antioxidant responsive element (Nrf2/ARE) small molecule agonists: luciferase reporter gene qHTS assay in human keratinocytes (AID 1919969). Further: nearly all actives have a fitted effect of over 35% in size. Further: potency means the concentration at half of the fitted maximal effect. For orientation: A reporter such as luciferase makes a cellular process visible.
Assay [3] concerns the target Gonadotropin-releasing hormone receptor (Homo sapiens) (UniProt P30968). As to the kind of experiment: Human gonadotropin-releasing hormone receptor (GnRHR) small molecule agonists, calcium flux assay in GnRHR-HEK293 cells (AID 1920063). Further: nearly all actives have a fitted effect of over 35% in size. The method in brief:
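Fluorescence kinetics (480 nm excitation, 540 nm emission; 3 min, 1 s steps) report calcium mobilisation in human GnRHR-HEK293 cells in agonist mode. Dye incubation: 1 h, 37 C.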
On the technique in general: A change in cytosolic calcium serves as a functional read-out for many receptors and channels.

The target of assay [4] is KiSS-1 receptor (Homo sapiens) (UniProt Q969F8). The assay can be described thus: Human kisspeptin (KISS1R) small molecule agonists, calcium flux assay in KISS1R-HEK293 cells (AID 1920064; active means well fitted curve in the direction sought with a large enough effect in the repeat runs; an effect the other way counts as inactive or inconclusive). Summed up: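 Measures KISS1R agonism through calcium-sensitive dye fluorescence in stably transfected HEK293 cells, read for 3 min after pin-tool compound delivery; 15-point titrations in triplicate.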

Assay [5] is described as follows: p53 small molecule agonists, cell-based qHTS assay with rat liver microsomes: qHTS cell viability counter screen (AID 1963580). Further: nearly all actives have a fitted effect of over 45% in size. The method in brief:
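In HCT-116 cells carrying a p53 response element-bla reporter, compounds were metabolically activated in situ by rat liver microsomes with NADPH over 16 h. Cell ATP content then served as the cytotoxicity measure.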

For assay [6], the target named is 5-hydroxytryptamine receptor 2A (Homo sapiens) (UniProt P28223). The assay can be described thus: 5-hydroxytryptamine receptor 2A (HTR2A) small molecule antagonists, cell-based qHTS assay (AID 1963586). Further: nearly all actives have a fitted effect of over 45% in size. The method in brief: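 Antagonist-mode intracellular calcium assay: DOI (4 nM) added after 5 min compound pre-incubation at room temperature to dye-loaded HTR2A-CHO cells. Fluorescence followed for 3 min, sampled every second.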

The target is the same in assay [7]. As to the kind of experiment: 5-hydroxytryptamine receptor 2A (HTR2A) small molecule agonists, cell-based qHTS assay (AID 1963587). Further: nearly all actives have a fitted effect of over 30% in size. Summed up:
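HTR2A-CHO cells, plated 18 h at 37 C/5% CO2, dye-loaded 1 h at 37 C; compounds in DMSO added by pin tool (agonist mode). Intracellular calcium flux read as kinetic fluorescence on FDSS over 2 min at 1 s intervals.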

For assay [8], the target named is Muscarinic acetylcholine receptor M1 (Homo sapiens) (UniProt P11229). The assay can be described thus: Cholinergic receptor muscarinic 1 (CHRM1) small molecule antagonists, cell-based qHTS assay (AID 1963588). Further: nearly all actives have a fitted effect of over 40% in size. The method in brief: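 CHRM1-CHO calcium-flux assay, antagonist mode. Cells were seeded 18 h, dye-loaded 1 h at 37 C and given compound for 5 min at RT, then acetylcholine was added at 50nM. FDSS fluorescence was read 3 min; 15 concentrations, three runs.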

Assay [9] shares this target. As to the kind of experiment: Cholinergic receptor muscarinic 1 (CHRM1) small molecule agonists, cell-based qHTS assay (AID 1963589). Further: nearly all actives have a fitted effect of over 35% in size. Summed up:
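Each compound was tested at 15 concentrations across three independent runs on dye-loaded CHO cells stably expressing human CHRM1, reading intracellular calcium fluorescence kinetically at 1 sec intervals.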

A short description of assay [10]: cAMP Responsive Elements (CRE) small molecule agonists, cell-based qHTS assay (AID 1963590). Summed up: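 Cell line: CRE-bla HEK 293T; medium DMEM/10% dialyzed FBS/0.1 mM NEAA/1 mM pyruvate/25 mM HEPES; 3 h compound exposure; beta-lactamase FRET readout after 2 h substrate loading at RT.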
Assay [11] can be described thus: cAMP Responsive Elements (CRE) small molecule antagonists, cell-based qHTS assay (AID 1963591; active means well fitted inhibition curve with a large enough effect in the signal ratio in the repeat runs, not every such curve was filed as active; the % refers to the signal ratio). Summed up: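 Inhibition of NKH477-driven (0.25 uM final) CRE-beta-lactamase signal in HEK293T cells, 3 h compound exposure at 37 °C, detected by FRET substrate fluorescence.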
Assay [12] has as its target Beta-2 adrenergic receptor (Homo sapiens) (UniProt P07550). As to the kind of experiment: Adrenergic beta2 receptor (ADRB2) small molecule antagonists, cell-based qHTS assay (AID 1963592). Further: series mostly up to about 92 µM; nearly all actives have a fitted effect of over 50% in size. Summed up: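 Cells (CHO, stable ADRB2 overexpression) incubated 18-20hr at 37C; compounds added from DMSO; agonist mix (1nM isoproterenol, 100uM IBMX, 25uM Ro-20-1724) added; 0.5hr RT; d2-cAMP and anti-cAMP-cryptate added; 1hr RT; 665/615 nm read.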

The target is the same in assay [13]. The assay can be described thus: Adrenergic beta2 receptor (ADRB2) small molecule agonists, cell-based qHTS assay (AID 1963593).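 Further: CHO cells stably overexpressing human ADRB2.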 The method in brief:
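CHO cells stably over-expressing ADRB2 were plated overnight at 37C, then dosed with compounds plus a stimulation mix containing 100uM IBMX and 25uM Ro-20-1724 for 0.5hr at room temperature. cAMP was measured by HTRF competition, 1hr.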

Assay [14] deals with D(2) dopamine receptor (Homo sapiens) (UniProt P14416). As to the kind of experiment: Dopamine D2 receptor (DRD2) small molecule agonists, cell-based qHTS assay (AID 1963594). Further: nearly all actives have a fitted effect of over 35% in size. Summed up:
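HEK293 cells stably expressing DRD2 were cultured 24 h at 37 C, then given Ro20-1724 (0.1 mM final) and compounds for 10 min at room temperature. NKH477 (200nM) was then added for 30 min. cAMP was read by HTRF.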

The target is the same in assay [15]. The assay can be described thus: Dopamine D2 receptor (DRD2) small molecule antagonists, cell-based qHTS assay (AID 1963595; active means well fitted inhibition curve with a large enough effect in the signal ratio in the repeat runs, with a control signal flat; the % refers to the signal ratio). Summed up:
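Stable D2 receptor HEK293 line, 24 h after seeding. Compound preincubated 10 min, then quinpirole (12 nM) with forskolin analogue NKH477 (200 nM), 30 min, room temperature. Detection by time-resolved FRET of cAMP.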

Assay [16] is described as follows: p53 small molecule agonists, cell-based qHTS assay with human liver microsomes: qHTS cell viability counter screen (AID 1963579). Further: nearly all actives have a fitted effect of over 45% in size. The method in brief:
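Cytotoxicity counter screen: p53RE-bla, 4,000 cells/well; 5 h settle, 37 C/5% CO2; cpd + HLM 0.5 mg/mL + NADPH 0.5 mg/mL (final); 16 h, 37 C; CellTiter-Glo, 30 min RT, luminescence.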

A short description of assay [17]: p53 small molecule agonists, cell-based qHTS assay: qHTS cell viability counter screen (AID 1963581). Further: nearly all actives have a fitted effect of over 45% in size. The method in brief: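 In the same plates used for the p53 bla reporter, HCT-116 cells given compounds for 16 h at 37 C received CellTiter-Glo; luminescence was recorded 30 min later at room temperature.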

Values joined by “and” are separate entries in the source; they are usually repeats but may differ in a detail not shown here. Equal values may be shown once. Inconclusive results are not listed. Active and inactive are the calls of the source. Unless noted, the call rests on the fitted dose curve.

Sequence of Beta-2 adrenergic receptor (Homo sapiens) (P07550 whole entry, looked up): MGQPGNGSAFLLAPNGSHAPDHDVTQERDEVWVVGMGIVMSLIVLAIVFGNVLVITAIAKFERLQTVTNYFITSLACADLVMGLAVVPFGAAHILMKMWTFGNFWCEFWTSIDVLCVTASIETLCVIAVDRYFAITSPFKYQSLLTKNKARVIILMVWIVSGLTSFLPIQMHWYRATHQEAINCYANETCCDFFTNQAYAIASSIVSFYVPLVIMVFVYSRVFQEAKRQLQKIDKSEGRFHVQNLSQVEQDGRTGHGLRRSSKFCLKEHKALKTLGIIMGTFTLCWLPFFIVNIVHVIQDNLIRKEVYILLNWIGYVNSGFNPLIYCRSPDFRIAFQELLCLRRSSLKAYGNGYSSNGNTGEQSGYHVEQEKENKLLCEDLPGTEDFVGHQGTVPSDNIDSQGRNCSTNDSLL
Sequence of D(2) dopamine receptor (Homo sapiens) (P14416 whole entry, looked up): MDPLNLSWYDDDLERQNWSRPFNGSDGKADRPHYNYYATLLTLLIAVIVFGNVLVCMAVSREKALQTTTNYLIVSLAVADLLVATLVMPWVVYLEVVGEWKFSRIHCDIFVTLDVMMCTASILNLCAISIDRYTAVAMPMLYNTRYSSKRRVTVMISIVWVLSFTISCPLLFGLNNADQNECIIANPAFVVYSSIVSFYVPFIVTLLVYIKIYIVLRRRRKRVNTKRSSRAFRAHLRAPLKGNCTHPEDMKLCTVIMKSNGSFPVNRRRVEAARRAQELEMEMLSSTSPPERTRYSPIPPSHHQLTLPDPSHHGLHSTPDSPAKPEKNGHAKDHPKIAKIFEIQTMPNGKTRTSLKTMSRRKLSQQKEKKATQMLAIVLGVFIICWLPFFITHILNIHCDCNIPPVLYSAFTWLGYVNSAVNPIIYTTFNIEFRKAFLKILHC
Sequence of KiSS-1 receptor (Homo sapiens) (Q969F8 whole entry, looked up): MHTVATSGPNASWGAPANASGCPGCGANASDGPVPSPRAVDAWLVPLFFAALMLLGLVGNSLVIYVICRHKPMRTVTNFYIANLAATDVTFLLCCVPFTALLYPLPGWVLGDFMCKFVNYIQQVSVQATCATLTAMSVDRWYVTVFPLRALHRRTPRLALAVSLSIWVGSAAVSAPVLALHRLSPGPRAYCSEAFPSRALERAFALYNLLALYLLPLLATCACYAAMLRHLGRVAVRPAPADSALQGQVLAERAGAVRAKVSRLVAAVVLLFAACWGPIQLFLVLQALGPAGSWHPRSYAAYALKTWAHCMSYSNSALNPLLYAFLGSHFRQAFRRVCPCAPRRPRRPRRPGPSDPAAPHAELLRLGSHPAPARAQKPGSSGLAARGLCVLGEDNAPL
Sequence of Gonadotropin-releasing hormone receptor (Homo sapiens) (P30968 whole entry, looked up): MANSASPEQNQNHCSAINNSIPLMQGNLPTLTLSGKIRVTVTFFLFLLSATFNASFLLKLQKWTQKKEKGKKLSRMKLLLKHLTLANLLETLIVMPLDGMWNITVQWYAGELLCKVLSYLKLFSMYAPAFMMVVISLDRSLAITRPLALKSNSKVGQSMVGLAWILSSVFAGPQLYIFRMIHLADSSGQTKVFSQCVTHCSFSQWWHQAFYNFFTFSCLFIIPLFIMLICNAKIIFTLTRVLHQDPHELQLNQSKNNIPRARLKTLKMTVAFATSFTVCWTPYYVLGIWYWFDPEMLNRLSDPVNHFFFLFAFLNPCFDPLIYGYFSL
Sequence of Muscarinic acetylcholine receptor M1 (Homo sapiens) (P11229 whole entry, looked up): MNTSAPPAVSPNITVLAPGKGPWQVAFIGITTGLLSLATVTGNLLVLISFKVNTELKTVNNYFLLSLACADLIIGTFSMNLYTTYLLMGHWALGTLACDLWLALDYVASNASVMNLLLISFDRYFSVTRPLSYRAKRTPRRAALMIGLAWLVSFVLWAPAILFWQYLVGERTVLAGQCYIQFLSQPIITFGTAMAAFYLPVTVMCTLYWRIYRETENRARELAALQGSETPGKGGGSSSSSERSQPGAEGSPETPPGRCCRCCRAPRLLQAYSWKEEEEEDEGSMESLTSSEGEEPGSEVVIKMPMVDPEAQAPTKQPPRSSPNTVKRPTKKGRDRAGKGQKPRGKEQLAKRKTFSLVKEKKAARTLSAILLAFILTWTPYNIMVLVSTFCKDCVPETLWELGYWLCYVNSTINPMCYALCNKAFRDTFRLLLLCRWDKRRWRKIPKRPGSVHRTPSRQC
Sequence of 5-hydroxytryptamine receptor 2A (Homo sapiens) (P28223 whole entry, looked up): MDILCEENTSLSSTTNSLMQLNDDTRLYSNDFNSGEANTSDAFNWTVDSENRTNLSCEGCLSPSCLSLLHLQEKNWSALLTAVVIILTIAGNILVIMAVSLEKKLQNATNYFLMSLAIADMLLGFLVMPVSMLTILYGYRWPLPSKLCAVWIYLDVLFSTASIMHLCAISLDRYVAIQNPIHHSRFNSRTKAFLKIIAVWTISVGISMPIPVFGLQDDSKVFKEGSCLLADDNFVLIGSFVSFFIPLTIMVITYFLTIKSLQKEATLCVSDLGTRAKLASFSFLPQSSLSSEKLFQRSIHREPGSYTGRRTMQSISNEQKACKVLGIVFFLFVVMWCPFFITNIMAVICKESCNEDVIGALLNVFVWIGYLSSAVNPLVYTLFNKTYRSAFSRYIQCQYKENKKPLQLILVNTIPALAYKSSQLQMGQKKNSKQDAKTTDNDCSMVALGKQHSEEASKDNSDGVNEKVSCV

Consider `Clc1ccccc1Cl`, for which the Potency entry in assay [1], in [2], in assay [3], in assay [4], in assay [5] and in [6] was “inactive” in each case. Moreover, the Potency entry in assay [7], in assay [8], in assay [9], in [10], in [11] and in assay [12] was “inactive” in each case. In addition, the Potency result in [13], in assay [14] and in assay [15] was “inactive” each time.

For `O=C/C(Cl)=C(/Cl)C(=O)O`, the Potency entry in [1], in [3], in assay [4], in assay [16], in assay [5] and in assay [17] was “inactive” throughout. Also, the Potency entry in assay [6], in assay [7], in assay [8], in assay [10], in assay [11] and in assay [12] was “inactive” throughout. Further, the Potency entry in assay [13], in assay [14] and in assay [15] was “inactive” each time. For the same compound, the Potency in [2] is 68.5 µM (active) and 68.6 µM (active).

With `C[C@]12C=CC3=C4CCC(=O)C=C4CC[C@H]3[C@@H]1CC[C@@H]2O`, the Potency result in assay [1], in [3], in assay [4], in assay [16], in assay [5] and in assay [17] was “inactive” throughout. In addition, the Potency result in [12], in assay [13], in assay [14] and in assay [15] was “inactive” in each case. In addition, in [2], the Potency is 27.1 µM (active) and 58 µM (active).

In the case of `CCCC[N+]1(C)CCCCC1`, the Potency result in assay [1], in assay [2], in [3], in [4], in assay [16] and in assay [5] was “inactive” throughout. Besides, the Potency result in [17], in [7], in assay [8], in [9], in assay [10] and in assay [11] was “inactive” each time. Besides, the Potency entry in assay [12], in [13], in assay [14] and in assay [15] was “inactive” in each case.

For `CCn1cc[n+](C)c1`, the Potency entry in [1], in [2], in [3], in assay [4], in [16] and in [5] was “inactive” throughout. In addition, the Potency result in [6], in assay [7], in assay [8], in assay [9], in [10] and in assay [11] was “inactive” throughout. Also, the Potency result in assay [12], in assay [13], in assay [14] and in assay [15] was “inactive” in each case.

In the case of `O=C(O)CCl`, the Potency entry in assay [1], in assay [2], in assay [3], in [4], in assay [16] and in assay [5] was “inactive” each time. Besides, the Potency entry in [6], in assay [7], in assay [8], in assay [9], in [10] and in [11] was “inactive” in each case. The Potency result in assay [12] and in assay [15] was “inactive” each time.

Consider `O=c1[nH]c(=O)n(Cl)c(=O)n1Cl`, for which the Potency result in assay [1], in assay [2], in assay [3], in assay [4], in assay [16] and in assay [5] was “inactive” each time. For the same compound, the Potency result in assay [6], in assay [7], in assay [8], in assay [9], in assay [10] and in assay [11] was “inactive” each time. Further, the Potency result in [12], in assay [14] and in assay [15] was “inactive” in each case.

In the case of `CCCCC(CC)COC(=O)Cl` (configuration not stated), the Potency result in [1], in assay [2], in assay [3], in assay [4], in assay [16] and in assay [17] was “inactive” throughout. Moreover, the Potency entry in assay [6], in assay [7], in assay [8], in [9], in [10] and in assay [11] was “inactive” in each case. Further, the Potency result in assay [12], in assay [13], in assay [14] and in assay [15] was “inactive” each time.

Regarding `CCC1(c2ccc(N)cc2)CCC(=O)NC1=O` (configuration not stated), the Potency result in assay [1], in assay [2], in assay [3], in assay [4], in [16] and in assay [5] was “inactive” in each case. For the same compound, the Potency result in assay [17], in assay [10], in [11], in assay [12], in [13] and in assay [14] was “inactive” in each case. Besides, in [15], the Potency entry was “inactive”.
